Test [1] has as its target Calcium and integrin-binding protein 1 (Homo sapiens) (UniProt Q99828). The test is described as follows: Primary qHTS for Identification of Calcium Integrin Binding Protein 1 (CIB1) Competitor (AID 1508620).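 Also: GST tagged CIB1 binding a fluorescein labelled alphaIIb integrin peptide tracer; top concentration of the series differs between compounds.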 The method, boiled down: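 CIB1-GST (1 uM final) and compound incubated 15 min at room temperature before adding FITC-alphaIIb peptide tracer (100 nM final). Competition for binding read by fluorescence polarization (ex 480, em 540) after another 15 min at room temperature.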

Test [2] can be described thus: Primary qHTS for inhibitors of nuclear receptor binding SET domain protein 2 (NSD2) in an isogenic RCH-ACV NSD2 p.E1099K mutant (9B) (AID 1645876). Also: nearly all actives have a fitted effect of over 70% in size. Also: potency is read from the fitted curve at half-maximal effect.

The values that follow come from PubChem BioAssay (NCATS).

“And” between values parts separate entries of the source, which are not always exact repeats. Equal values may be shown once. Results filed as inconclusive are left out. A number with no mark means an inactive call. The source made the active and inactive calls. Calls follow the shape of the dose curve; as a rule, active = well fitted inhibition curve with a large enough effect; inconclusive = small, poorly fitted or top-dose-only effect; inactive = flat fitted curve, though single readings scatter.
% is scaled to controls: 0 for no effect and ±100 for the full control effect.

Sequence of Calcium and integrin-binding protein 1 (Homo sapiens) (Q99828 whole entry, looked up): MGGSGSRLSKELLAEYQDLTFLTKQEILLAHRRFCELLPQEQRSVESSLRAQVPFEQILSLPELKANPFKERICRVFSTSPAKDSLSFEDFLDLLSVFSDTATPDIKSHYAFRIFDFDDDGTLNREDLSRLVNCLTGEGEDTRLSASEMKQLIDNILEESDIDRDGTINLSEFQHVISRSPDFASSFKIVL

Regarding `C[C@@H]1C[C@H]2O[C@@H]2/C=C\C=C\C(=O)Cc2c(Cl)c(O)cc(O)c2C(=O)O1`, the Potency entry in test [1] was “inactive”. In test [2], the Potency was 488 nM (active) and 640 nM (active).

On to `O=C(/C=C/c1ccccc1)OC[C@]12O[C@H]1[C@@H](O)[C@@H]1C=CO[C@@H](O[C@@H]3O[C@H](CO)[C@@H](O)[C@H](O)[C@H]3O)[C@@H]12`, for which the Potency entry in test [1] and in test [2] was “inactive” each time.

As to `CC(O)/C=C/C1(O)C(C)C(O[C@@H]2O[C@H](CO)[C@@H](O)[C@H](O)[C@H]2O)C(O)CC1(C)C` (some centres undefined), the Potency entry in test [1] and in test [2] was “inactive” each time.

With `C=C1C(=O)O[C@H]2[C@H]1CC/C(C)=C/CC[C@@]1(C)O[C@@H]21`, the Potency result in test [1] is “inactive”. For the same molecule, the Potency in test [2] is 25.8 µM (active).

Turning to `C[C@@H]1O[C@@H](O[C@@H]2CO[C@@H](O[C@H]3CC[C@@]4(C)C(CC[C@]5(C)C4CC=C4[C@@H]6CC(C)(C)CC[C@]6(C(=O)O[C@@H]6O[C@H](CO)[C@@H](O)[C@H](O)[C@H]6O)CC[C@]45C)[C@]3(C)CO)[C@H](O)[C@H]2O[C@@H]2O[C@H](CO)[C@@H](O)[C@H](O)[C@H]2O)[C@H](O)[C@H](O)[C@H]1O` (some centres undefined), the Potency entry in test [1] is “inactive”. Besides, the activity change, negative = viability loss in test [2] is -16% [at 9.23 µM].

Consider `CC(=O)N[C@H]1[C@H](O[C@H]2CC[C@@]3(C)C(CC[C@]4(C)C3CC=C3C5CC(C)(C)CC[C@]5(C(=O)O)[C@H](O)C[C@]34C)C2(C)C)O[C@H](CO[C@@H]2OC[C@H](O)[C@H](O)[C@H]2O[C@@H]2OC[C@@H](O)[C@H](O)[C@H]2O)[C@@H](O)[C@@H]1O` (some centres undefined), for which the Potency entry in test [1] is “inactive”. The activity change, negative = viability loss in test [2] is -10% [at 9.23 µM].

In the case of `CC1=CC(=O)CC(C)(C)[C@@]1(O)CC[C@@H](C)O[C@@H]1O[C@H](CO)[C@@H](O)[C@H](O)[C@H]1O`, the Potency result in test [1] and in test [2] was “inactive” in each case.

As for `CC(/C=C/C1=CC2=CC(=O)C(C)(O)C(O)C2=CO1)=C\C(C)CCO` (centres undefined), the Potency result in test [1] and in test [2] was “inactive” each time.

Take `C=C1CC[C@@H]2[C@@](C)(CO[C@@H]3O[C@H](CO)C(O)[C@H](O)C3O)[C@H](O)CC[C@@]2(C)[C@@H]1CC/C(C)=C/CO` (some centres undefined): the Potency result in test [1] is “inactive”. Further, in test [2], the activity change, negative = viability loss is 3.18% [at 9.23 µM].

On to `CC1CCC2C(C)(C)[C@@H](O)CC[C@]2(C)C12Cc1c(O)cc3c(c1O2)CN(C(CCC(=O)O)C(=O)O)C3=O` (some centres undefined), for which the Potency result in test [1] and in test [2] was “inactive” in each case.

Take `C[C@H](NC(=O)CCc1nc2ccccc2c(=O)[nH]1)c1ccccc1`: the Potency entry in test [1] and in test [2] was “inactive” throughout.

For the molecule `O=C(c1ccc(/C=C/c2n[nH]c3ccccc23)cc1)N1CCNCC1`, the Potency result in test [1] is “inactive”. Further, the Potency in test [2] is 649 nM (active) and 2.63 µM (active).

With `O=C(O)c1cc(I)ccc1NC(=O)[C@H](Cc1ccccc1)NCc1ccccc1`, the Potency entry in test [1] and in test [2] was “inactive” each time.

With `Cc1cc(Cl)ccc1COc1ccnn1-c1cc(C(=O)O)ccn1`, the Potency entry in test [1] and in test [2] was “inactive” throughout.

Regarding `CC1(O)CCCC2(C)C1CCC13CC(CO)C(CCC12)C3` (centres undefined), the Potency result in test [1] and in test [2] was “inactive” in each case.

With `COc1cc(C(=O)O)ccc1OC1OC(CO)C(O)C(O)C1O` (centres undefined), the Potency entry in test [1] and in test [2] was “inactive” each time.

As for `CC1(C)CC[C@@]2(C(=O)O[C@@H]3O[C@H](CO)[C@@H](O)[C@H](O)[C@H]3O)C(C1)C1=CCC3[C@@]4(C)CC[C@@H](O[C@@H]5O[C@H](C(=O)O)[C@@H](O[C@@H]6OC[C@@H](O)[C@H](O)[C@H]6O)[C@H](O[C@@H]6OC[C@](O)(CO)[C@H]6O)[C@H]5O)C(C)(C)C4CC[C@@]3(C)[C@]1(C)C[C@H]2O` (some centres undefined), the Potency result in test [1] is “inactive”. Besides, in test [2], the activity change, negative = viability loss is -47.8% [at 9.23 µM].

As to `C=CC(C)(C)C12C=C(OC)C(=O)N3C(C(C)C)C(=O)NC31N(OC)c1ccccc12` (centres undefined), the Potency result in test [1] and in test [2] was “inactive” in each case.

In the case of `C=C(C(=O)OC)C1C(O)CC2(C)C(O)CCC(=O)C2C1O` (centres undefined), the Potency entry in test [1] and in test [2] was “inactive” in each case.

Regarding `CC1(C)CC[C@]23CO[C@@]4(CCC5[C@@]6(C)CC[C@H](O[C@@H]7OC[C@H](O[C@@H]8O[C@H](CO)[C@@H](O)[C@H](O)[C@H]8O)[C@H](O)[C@H]7O[C@@H]7O[C@H](CO)[C@@H](O[C@@H]8O[C@H](CO)[C@@H](O)[C@H](O)[C@H]8O)[C@H](O)[C@H]7O)[C@@](C)(CO)C6CC[C@@]5(C)[C@]4(C)C[C@H]2OC2OCC(O)C(O)C2O)C3C1` (some centres undefined), the activity change, negative = inhibition in test [1] was -6.44% [at 12.4 µM]. Also, the Potency in test [2] is 0.688 µM (active).

As for `CC(C)CC(=O)OC1OC=C(CO[C@@H]2O[C@H](CO)[C@@H](O)[C@H](O)[C@H]2O)C2CC(O)C(O)(CO)C12` (some centres undefined), the Potency result in test [1] and in test [2] was “inactive” in each case.

With `C[C@@H]1C(=O)O[C@H](C)[C@H]1CC(=O)[C@](C)(O)[C@H]1CC[C@@]2(O)C3=CC(=O)[C@@H]4C[C@@H](O)[C@@H](O)C[C@]4(C)C3CC[C@]12C` (some centres undefined), the Potency entry in test [1] and in test [2] was “inactive” each time.
